From PubChem BioAssay (NCI) come the findings set out here.

This is part of a sample that, as a whole, favours compounds with a hit. Of some 83,000 tested, about 20% had one in any assay.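 Step 1: grow cells in 96-well plates. Step 2: add test compound at a single concentration. Step 3: incubate 48 h. Step 4: record percent growth.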 Unmarked numbers belong to inactive results. Activity calls are given as the source filed them. Rule for the calls: active = growth percent below 10; inactive = the rest.

Holding throughout (assay): NCI-60 one-dose screen, 48 h (100 = growth as untreated, 0 = no growth, -100 = all killed)
Details in all cases: 10 µM unless noted

The subject of experiment [1] is RPMI-8226 leukemia.
Experiment [2] deals with OVCAR-8 ovarian.
Experiment [3] relates to OVCAR-5 ovarian.
For experiment [4], the system named is OVCAR-4 ovarian.
In experiment [5] the test system is SK-OV-3 ovarian.
In experiment [6] the test system is IGROV1 ovarian.
Experiment [7] deals with OVCAR-3 ovarian.
Experiment [8] concerns HS 578T breast.
Experiment [9] has as its system NCI/ADR-RES ovarian.

In the case of `N#Cc1c(-c2ccccc2)nc2c(c(-c3ccccc3)nn2-c2ccccc2)c1-c1ccc(O)cc1`, the growth was 12.9% in experiment [1]; 56% in experiment [2]; 81.2% in experiment [3]; 72.2% in experiment [4]; 71.1% in [5]; 72% in [6]. Also, the growth in experiment [7] was 54.2%; in [8], 15.9%; in experiment [9] it was 70.5%.
For the compound `O=C(CSc1nc2ccccc2[nH]1)NCc1ccccc1`, the growth in [1] was 101%; in experiment [2], 104%; in experiment [3], 95.4%; in experiment [4], 97.6%; in [5], 101%; in experiment [6] it was 102%. In addition, the growth in experiment [7] was 105%; in experiment [8], 97.9%; in experiment [9], 102%.
Turning to `N#CC1=C(N)Oc2c(ccc3ccccc23)C1c1ccccc1Cl` (stereo unspecified), the growth in experiment [1] is 30.1%; in experiment [2], 7.5% (active); in [3] it was 38.8%; in experiment [4] it was 42.2%; in experiment [5], 59.3%; in experiment [6] it was 24.9%. The growth was 5.72% (active) in experiment [7], 16.8% in experiment [8] and -0.548% (active) in experiment [9].
On to `COc1cc(C2C3=C(COC3=O)N(CCO)c3cc4c(cc32)CCC4)cc(OC)c1OC` (stereo unspecified), for which the growth in experiment [1] was 17.9%; in experiment [2], 31.5%; in [3] it was 8% (active); in experiment [4], 23.3%; in experiment [5], -32.1% (active); in experiment [6], 8.46% (active). Besides, the results for the growth in [7], in [8] and in experiment [9] were -33.4% (active), 14.5% and -74.5% (active), respectively.
Regarding `COc1cc(CC(=O)n2ncc3ccc(N)cc32)cc(OC)c1OC`, the growth was 100% in experiment [1]; 104% in experiment [2]; 91.9% in experiment [3]; 88.4% in experiment [4]; 95.6% in experiment [5]; 90.7% in experiment [6]. Further, the values for the growth in experiment [7], in experiment [8] and in [9] were 108%, 103% and 90.1%, respectively.
As to `COc1ccc(/C=C/C(=O)Nc2cc(/C=C\c3cc(OC)c(OC)c(OC)c3)cc(OC)c2OC)cc1OC`, the growth is 30.7% in experiment [1]; 34.2% in [2]; 63.2% in experiment [3]; 47.7% in experiment [4]; 11.6% in experiment [5]; 40.1% in experiment [6]. For the same compound, the growth in experiment [7] is 12.2%; in experiment [8], 29%; in [9] it was -11.2% (active).
As to `NS(=O)(=O)c1ccc(CCN2C(=O)C3C(C2=O)C2(Cl)C(Cl)=C(Cl)C3(Cl)C2(Cl)Cl)cc1` (stereo unspecified), the growth in [1] is 53%; in [2], 107%; in [3] it was 98.2%; in experiment [4], 96.2%; in experiment [5], 115%; in experiment [6] it was 97.3%. Further, the growth in experiment [7] was 108%; in experiment [8] it was 96.8%; in [9] it was 98.7%.
On to `CCNc1nc2ccc(Nc3ccnc4cc(Cl)ccc34)cc2[nH]1`, for which the growth in [1] is 86.7%; in [2], 75.8%; in experiment [3], 113%; in [4], 82.6%; in [5] it was 108%; in [6], 91.3%. In addition, the growth is 107% in experiment [7], 91.4% in experiment [8] and 95.8% in experiment [9].
`N#C/C(=C\c1ccc(Cl)cc1)n1nnc2cc(F)c(F)cc21`: the growth in [1] is -34.1% (active); in [2], 13.3%; in experiment [3], 22.2%; in experiment [4], 17.6%; in experiment [5] it was 88.7%; in experiment [6] it was 6.69% (active). Also, the growth in [7] is -0.889% (active); in [8] it was 13.6%; in [9] it was 17.6%.
Regarding `CC1(C)NCCC[C@]2(C)[C@H]3CC[C@@H]4[C@H]5[C@H](C(=O)/C=C/c6ccco6)CC[C@]5(CO)CC[C@@]4(C)[C@]3(C)CC[C@@H]12`, the growth in experiment [1] is 44.2%; in experiment [2] it was 95.2%; in [3], 101%; in experiment [4], 79.9%; in [5], 93.1%; in experiment [6], 89.5%. Besides, the values for the growth in [7], in [8] and in experiment [9] were 92.6%, 86.8% and 95.2%, respectively.
Take `CC(C)c1ccc(Nc2ccc3c(OCCCN4CCN(C)CC4)cccc3n2)cc1`: the growth in experiment [1] is 2.88% (active); in experiment [2], 88.7%; in [3] it was 81.2%; in experiment [4], 74.2%; in [5] it was 99.9%; in experiment [6], 83.1%. In addition, the growth in experiment [7] is 79.4%; in experiment [8] it was 77%; in experiment [9], 82%.
`O=C(Nc1cccc(C2=NCCN2)c1)c1ccc(-c2ccc(C(=O)Nc3cccc(C4=NCCN4)c3)cc2)cc1`: the growth is 24.8% in experiment [1]; 80.7% in experiment [2]; 88.5% in experiment [3]; 96.6% in experiment [4]; 111% in experiment [5]; 88.7% in [6]. Besides, the growth in [7] is 121%; in [8], 97.6%; in [9], 104%.
As to `CCCOC(=O)N[C@H]1CCc2cc(OC)c(OC)c(OC)c2-c2ccc(SC)c(=O)cc21`, the growth in experiment [1] is 5.39% (active); in experiment [2], 23.6%; in experiment [3], 33.9%; in experiment [4] it was 40.5%; in [5] it was 42.7%; in experiment [6], 17.5%. Further, the growth in [7] was -42.1% (active); in experiment [8], 5.68% (active); in [9] it was 5.94% (active).
For `CCOC(=O)Oc1c(OC)cc(C(=O)c2ccc(OC)c(OC(=O)CCl)c2OC)cc1OC`, the growth is 18.4% in experiment [1]; 25.5% in [2]; 77% in [3]; 79.8% in [4]; 19.7% in [5]; 40.4% in experiment [6]. Besides, the growth in experiment [7] is -18.4% (active); in [8] it was 15.2%; in experiment [9], -5.85% (active).
